Among the test systems are NCI-H23 lung; NCI-H226 lung; NCI-H322M lung; HOP-62 NSCLC; NCI-H460 lung; HOP-92 NSCLC; NCI-H522 lung; A549/ATCC NSCLC; 786-0 renal; COLO 205 colon; DU-145 prostate; K-562 leukemia; MALME-3M melanoma; MDA-MB-231 breast; RXF 393 renal; SF-268 CNS; SF-295 CNS; SF-539 CNS; UACC-257 melanoma; M14 melanoma.
Common to all, as to assay: NCI-60 one-dose screen, 48 h (100 = growth as untreated, 0 = no growth, -100 = all killed)
Holding throughout (details): 10 µM unless noted

This is part of a sample that, as a whole, favours compounds with a hit. Of some 83,000 tested, about 20% had one in any assay.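 Testing used 96-well plates and a 48-hour single-concentration exposure. Example: -40 means 40% of the starting cells died.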 Values without a mark were called inactive. The source made the active and inactive calls. How the source made its calls: active means growth percent below 10; inactive means the rest.

In the case of `COC(CCCl)c1ccc(Cl)cc1` (stereo not given), the growth in the test with NCI-H23 lung was 107%; with NCI-H226 lung, 101%; with NCI-H322M lung, 97.5%; in the test on HOP-62 NSCLC, 114%; with NCI-H460 lung, 107%; in the test with HOP-92 NSCLC, 121%. The growth is 74.6% with NCI-H522 lung; 95.4% in the test with A549/ATCC NSCLC; 100% with 786-0 renal; 111% in the test on COLO 205 colon; 111% with DU-145 prostate; 89% in the test on K-562 leukemia. For the same compound, the growth in the test on MALME-3M melanoma was 98.9%; with MDA-MB-231 breast, 119%; in the test with RXF 393 renal, 113%; in the test on SF-268 CNS it was 110%; with SF-295 CNS it was 112%; in the test on SF-539 CNS it was 101%. In addition, the growth was 78% in the test with UACC-257 melanoma and 101% in the test on M14 melanoma.
On to `Nc1ccc2c(c1)Cc1cc(N)c(N)cc1-2`, for which the growth is 86.2% in the test with NCI-H23 lung; 95.4% with NCI-H226 lung; 92% in the test on NCI-H322M lung; 95% with HOP-62 NSCLC; 95.9% with NCI-H460 lung; 101% with HOP-92 NSCLC. Besides, the growth with NCI-H522 lung is 74.6%; in the test on A549/ATCC NSCLC it was 77.9%; in the test with 786-0 renal it was 107%; in the test with COLO 205 colon it was 103%; in the test with DU-145 prostate it was 108%; in the test on K-562 leukemia, 97.3%. Also, the growth is 95.8% with MALME-3M melanoma; 84% with MDA-MB-231 breast; 97.3% in the test with RXF 393 renal; 104% with SF-268 CNS; 106% with SF-295 CNS; 109% in the test with SF-539 CNS. The growth is 81% with UACC-257 melanoma and 102% in the test with M14 melanoma.
Regarding `NNc1ncccn1`, the growth was 98.4% in the test on NCI-H23 lung; 109% in the test with NCI-H226 lung; 105% in the test with NCI-H322M lung; 101% with HOP-62 NSCLC; 112% in the test with NCI-H460 lung; 111% with HOP-92 NSCLC. Also, the growth was 84.6% with NCI-H522 lung; 97.1% with A549/ATCC NSCLC; 95.7% in the test on 786-0 renal; 117% in the test with COLO 205 colon; 116% with DU-145 prostate; 102% with K-562 leukemia. Also, the growth in the test on MALME-3M melanoma is 118%; in the test on MDA-MB-231 breast, 100%; with RXF 393 renal, 120%; in the test with SF-268 CNS, 103%; with SF-295 CNS, 108%; in the test with SF-539 CNS it was 105%. In addition, the values for the growth in the test on UACC-257 melanoma and with M14 melanoma were 104% and 108%, respectively.
On to `C=CCc1cc(OC)c(OC)c(OC)c1`, for which the growth in the test on NCI-H23 lung was 95.6%; with NCI-H226 lung, 104%; with NCI-H322M lung it was 117%; in the test with HOP-62 NSCLC, 104%; with NCI-H460 lung, 97.1%; with HOP-92 NSCLC it was 108%. Besides, the growth was 101% in the test with NCI-H522 lung; 96.2% in the test with A549/ATCC NSCLC; 108% in the test on 786-0 renal; 108% in the test on COLO 205 colon; 102% in the test with DU-145 prostate; 105% with K-562 leukemia. For the same compound, the growth in the test on MALME-3M melanoma is 109%; in the test with MDA-MB-231 breast it was 99%; with RXF 393 renal it was 103%; in the test on SF-268 CNS it was 95.3%; in the test with SF-295 CNS, 113%; in the test with SF-539 CNS, 114%. The growth in the test with UACC-257 melanoma was 99.1%; with M14 melanoma, 103%.
As to `CC1(C)CCC(C)(C)NC(=S)N1`, the growth was 100% in the test on NCI-H23 lung; -99.8% (active) in the test with NCI-H226 lung; 109% in the test with NCI-H322M lung; 94.9% in the test with HOP-62 NSCLC; 115% in the test with NCI-H460 lung; 107% in the test on HOP-92 NSCLC. Moreover, the growth in the test on NCI-H522 lung was 94.8%; with A549/ATCC NSCLC, 108%; with 786-0 renal, 105%; in the test with COLO 205 colon it was 103%; in the test on DU-145 prostate, 107%; in the test with K-562 leukemia, 103%. Further, the growth in the test with MALME-3M melanoma is 97.3%; in the test with MDA-MB-231 breast, 111%; in the test with RXF 393 renal, 112%; in the test on SF-268 CNS, 105%; in the test on SF-295 CNS, 102%; in the test on SF-539 CNS it was 105%. Besides, the growth with UACC-257 melanoma was 113%; in the test with M14 melanoma, 98.9%.
Consider `c1ccc2[nH]c(Cc3nc4ccccc4[nH]3)nc2c1`, for which the growth was 107% in the test on NCI-H23 lung; 112% in the test with NCI-H226 lung; 93.1% in the test on NCI-H322M lung; 99.2% in the test on HOP-62 NSCLC; 111% with NCI-H460 lung; 85% in the test with HOP-92 NSCLC. The growth was 103% with NCI-H522 lung; 103% in the test on A549/ATCC NSCLC; 117% in the test with 786-0 renal; 105% in the test on COLO 205 colon; 109% in the test with DU-145 prostate; 126% with K-562 leukemia. In addition, the growth with MALME-3M melanoma was 89%; in the test with MDA-MB-231 breast it was 106%; with RXF 393 renal, 114%; in the test on SF-268 CNS, 131%; in the test on SF-295 CNS, 101%; in the test on SF-539 CNS it was 105%. Also, the growth in the test with UACC-257 melanoma was 111%; in the test with M14 melanoma it was 94.3%.
Consider `CCOC(=O)c1ccc(C(C)(C)C)cc1`, for which the growth with NCI-H23 lung is 102%; in the test with NCI-H226 lung it was 101%; in the test on NCI-H322M lung it was 101%; with HOP-62 NSCLC, 107%; in the test with NCI-H460 lung, 109%; in the test on HOP-92 NSCLC, 117%. The growth with NCI-H522 lung was 105%; with A549/ATCC NSCLC, 102%; in the test with 786-0 renal it was 104%; with COLO 205 colon it was 108%; in the test with DU-145 prostate, 104%; in the test on K-562 leukemia, 94.5%. The growth in the test with MALME-3M melanoma is 103%; in the test with MDA-MB-231 breast it was 114%; with RXF 393 renal, 118%; in the test with SF-268 CNS, 98.9%; in the test on SF-295 CNS it was 108%; in the test on SF-539 CNS, 110%. For the same compound, the growth was 99.9% with UACC-257 melanoma and 104% with M14 melanoma.
In the case of `CCOC(=O)c1ccc(NC(C)=O)o1`, the growth in the test on NCI-H23 lung is 105%; in the test on NCI-H226 lung, 95%; in the test on NCI-H322M lung, 108%; with HOP-62 NSCLC it was 86.3%; in the test on NCI-H460 lung it was 87.2%; in the test with HOP-92 NSCLC it was 103%. For the same compound, the growth with NCI-H522 lung is 95.2%; with A549/ATCC NSCLC, 76.2%; with 786-0 renal, 105%; in the test on COLO 205 colon, 106%; in the test on DU-145 prostate it was 111%; with K-562 leukemia, 84.3%. Moreover, the growth in the test with MALME-3M melanoma is 107%; with MDA-MB-231 breast, 105%; in the test with RXF 393 renal it was 102%; in the test on SF-268 CNS it was 100%; with SF-295 CNS, 98.5%; in the test on SF-539 CNS it was 105%. Also, the growth in the test on UACC-257 melanoma was 80.2%; with M14 melanoma, 106%.
Consider `CC(=O)N(C)N=Nc1ccc(C)cc1`, for which the growth with NCI-H23 lung is 95%; with NCI-H226 lung, 97.7%; in the test with NCI-H322M lung, 92.3%; with HOP-62 NSCLC, 95.8%; in the test on NCI-H460 lung it was 116%; with HOP-92 NSCLC, 100%. Besides, the growth with NCI-H522 lung is 92.9%; in the test with A549/ATCC NSCLC it was 113%; in the test on 786-0 renal, 99.9%; in the test on COLO 205 colon it was 115%; with DU-145 prostate it was 107%; in the test with K-562 leukemia, 105%. Also, the growth is 94.5% in the test with MALME-3M melanoma; 102% with MDA-MB-231 breast; 122% with RXF 393 renal; 91.3% in the test with SF-268 CNS; 101% with SF-295 CNS; 101% in the test on SF-539 CNS. The growth in the test on UACC-257 melanoma was 101%; with M14 melanoma it was 96.7%.
As to `Cc1[nH]c(=S)[nH]c(=O)c1C`, the growth with NCI-H23 lung was 101%; in the test with NCI-H226 lung, 99.7%; in the test on NCI-H322M lung, 114%; in the test on HOP-62 NSCLC, 107%; with NCI-H460 lung, 109%; in the test on HOP-92 NSCLC, 125%. Moreover, the growth was 95.4% in the test on NCI-H522 lung; 94.3% in the test with A549/ATCC NSCLC; 106% in the test on 786-0 renal; 115% in the test on COLO 205 colon; 110% in the test with DU-145 prostate; 99.7% in the test with K-562 leukemia. For the same compound, the growth was 109% in the test with MALME-3M melanoma; 105% with MDA-MB-231 breast; 115% in the test with RXF 393 renal; 108% with SF-268 CNS; 103% with SF-295 CNS; 103% with SF-539 CNS. Further, the growth in the test with UACC-257 melanoma is 92.9%; in the test with M14 melanoma it was 109%.
Regarding `OCCOc1ccc(-c2cc(-c3ccccn3)nc(-c3ccccn3)c2)cc1`, the growth in the test with NCI-H23 lung was 18.5%; in the test on NCI-H226 lung, 0.498% (active); with NCI-H322M lung, 9.08% (active); in the test on HOP-62 NSCLC, 4.56% (active); in the test on NCI-H460 lung it was 0.477% (active); in the test on HOP-92 NSCLC, -1.12% (active). The growth in the test on NCI-H522 lung is -18.8% (active); in the test with A549/ATCC NSCLC, 4.79% (active); in the test on 786-0 renal, 1.56% (active); with COLO 205 colon, 0.364% (active); in the test with DU-145 prostate, -10.2% (active); with K-562 leukemia, -2.31% (active). Further, the growth in the test on MALME-3M melanoma is 17.3%; in the test with MDA-MB-231 breast, 21.4%; in the test on RXF 393 renal it was 2.52% (active); with SF-268 CNS, 15%; in the test with SF-295 CNS, 14.6%; with SF-539 CNS it was -6.53% (active). The results for the growth in the test with UACC-257 melanoma and with M14 melanoma were 1.35% (active) and -62.5% (active), respectively.
As to `COc1ccc(/C=N/NC(=O)COCC(=O)N/N=C/c2ccc(OC)cc2)cc1`, the growth was 107% with NCI-H23 lung; 99.5% in the test with NCI-H226 lung; 113% with NCI-H322M lung; 117% in the test with HOP-62 NSCLC; 107% with NCI-H460 lung; 92.5% in the test with HOP-92 NSCLC. The growth in the test with NCI-H522 lung was 107%; in the test on A549/ATCC NSCLC, 98.3%; in the test on 786-0 renal it was 106%; with COLO 205 colon, 111%; in the test on DU-145 prostate, 113%; in the test with K-562 leukemia it was 102%. Further, the growth was 115% with MALME-3M melanoma; 98.4% with MDA-MB-231 breast; 104% in the test with RXF 393 renal; 110% in the test with SF-268 CNS; 97.1% in the test with SF-295 CNS; 100% with SF-539 CNS. The growth is 96.6% with UACC-257 melanoma and 115% in the test on M14 melanoma.

The record behind these values is PubChem BioAssay (NCI).
